PubChem BioAssay AID488969 (Vanderbilt High Throughput Screening Facility, 2010)
Over roughly 110,000 compounds, “z-score” has its median near -0.1; the highest 2% begin near 2. Many of the other results were omitted from the sample, so the highest values are more common in it than they were. Activity calls are given as the source filed them.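 The calls were made as follows: active = z-score in the third read window above 3 or below -3; inactive = the rest.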

The compounds below were run against Metabotropic glutamate receptor 8 (Rattus norvegicus) (UniProt P70579) (assay: rat mGluR8 modulators via GIRK flux, primary screen, cell-based, thallium flux, HTS (AID 488969)). Settings: HEK293 rat mGluR8, GIRK (G protein-gated inwardly rectifying potassium channel) thallium flux, FluoZin2; at 10 µM; stronger effect = higher value; submaximal glutamate (EC20) added with thallium.
Metabotropic glutamate receptor 8 (Rattus norvegicus), sequence (P70579 whole entry, looked up): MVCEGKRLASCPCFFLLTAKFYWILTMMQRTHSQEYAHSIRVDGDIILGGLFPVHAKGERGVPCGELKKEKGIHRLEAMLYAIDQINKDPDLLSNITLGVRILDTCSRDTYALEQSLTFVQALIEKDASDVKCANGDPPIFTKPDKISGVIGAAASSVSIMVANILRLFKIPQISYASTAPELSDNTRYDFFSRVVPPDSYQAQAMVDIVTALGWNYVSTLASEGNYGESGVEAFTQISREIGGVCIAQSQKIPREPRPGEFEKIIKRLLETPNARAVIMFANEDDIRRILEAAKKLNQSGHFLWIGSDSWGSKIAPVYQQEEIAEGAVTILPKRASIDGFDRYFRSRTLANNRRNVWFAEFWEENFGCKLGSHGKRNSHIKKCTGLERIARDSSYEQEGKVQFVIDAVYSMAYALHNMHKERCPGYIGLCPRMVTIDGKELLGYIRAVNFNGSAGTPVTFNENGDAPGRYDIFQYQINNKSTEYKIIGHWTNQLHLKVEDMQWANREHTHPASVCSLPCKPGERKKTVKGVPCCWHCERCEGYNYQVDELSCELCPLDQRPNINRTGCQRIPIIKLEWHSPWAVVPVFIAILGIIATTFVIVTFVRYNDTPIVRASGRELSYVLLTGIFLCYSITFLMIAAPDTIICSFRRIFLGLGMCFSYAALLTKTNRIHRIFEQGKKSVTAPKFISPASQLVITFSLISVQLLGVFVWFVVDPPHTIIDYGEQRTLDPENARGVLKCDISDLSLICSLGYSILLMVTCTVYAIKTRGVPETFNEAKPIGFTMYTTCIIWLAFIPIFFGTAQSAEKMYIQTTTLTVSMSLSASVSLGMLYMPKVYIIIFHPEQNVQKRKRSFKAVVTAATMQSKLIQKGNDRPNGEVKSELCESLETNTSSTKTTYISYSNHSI

Compound	z-score
CCNC(=S)N/N=C(\C)c1ccc(Cl)s1	4.7 (active)
CC12CC3CC(C)(C1)CC(C(=O)NC(=S)N1CCCCC1)(C3)C2	8.62 (active)
CN(C)c1nc2ccccc2c(N)c1-c1ccccc1	3.06 (active)
O=C(Nc1ccc2oc(=O)ccc2c1)c1cc2ccccc2o1	-1.25
O=C1CCSc2ccc(Cl)cc2N1Cc1ccc(Cl)cc1	-0.366
Cc1nn(CCc2n[nH]c(=S)n2C2CCCCC2)c(C)c1Br	-0.451
Cc1ccc(NC(=S)N/N=C/c2ccc(OCCC(C)C)cc2)c(C)c1	0.599
COc1ccc(OCc2nc(N)nc(Nc3ccc(C)cc3)n2)cc1	0.32
O=C(NC(=S)NCCN1CCOCC1)c1ccc(F)cc1	-0.084
Cc1c(Cl)cccc1NC(=S)N1CCN(Cc2ccc3c(c2)OCO3)CC1	0.334
C/C(=N/NC(=O)c1cc(Cl)ccc1O)C12CC3CC(CC(C3)C1)C2	3.19 (active)
CCn1c(CNC(=O)c2ccco2)nnc1SCC(=O)Nc1cc(C)c(C)cc1Br	-0.121
COc1ccc(N(C(=O)Cn2nnc(-c3ccc(Cl)cc3)n2)C(C(=O)NCC2CCCO2)c2ccc(C)cc2)cc1 (stereo not given)	-0.126
COC(=O)Nc1ccc([N+](=O)[O-])cc1OC	-0.117
COc1ccc(C2/C(=C(/O)c3ccccc3)C(=O)C(=O)N2CCO)cc1 (stereo not given)	-0.0153
CCc1ccc(-c2nc(-c3ccncc3)no2)cc1	2.31
CC(=O)c1cc2c(cc1NC(=O)c1cc3nc(C(C)C)cc(C(F)(F)F)n3n1)OCO2	-0.248
COc1cccc(-n2c(SCC(=O)NCCC3=CCCCC3)nc3n[nH]c(C)c3c2=N)c1	8.62 (active)
CCN(CC)CCCN1C(=O)c2oc3ccccc3c(=O)c2C1c1cc(OC)ccc1OC (stereo not given)	0.517
CC(NC(=O)c1ccccc1NC(=O)CSc1nnnn1C)c1ccccc1 (stereo not given)	2.05
O=C(Nc1nc2ccc(Cl)cc2s1)c1ccco1	-0.371
O=C(c1ccc(CS(=O)(=O)c2ccc(Br)cc2)o1)N1CCN(c2ncccn2)CC1	3.31 (active)

Compound	z-score
O=C1Nc2ccccc2SC(c2ccccc2)C1O (stereo not given)	-0.0924
Clc1ccc(C(c2ccccc2)N2CCNCC2)cc1 (stereo not given)	2.16
Cc1cccc(C(=O)NC(=S)Nc2ccc(S(=O)(=O)N(C)c3ccccc3)cc2)c1	1.39
CC1=CC(C)(C)n2c(O)c(N=NC(N)=S)c3c(C)ccc1c32	1.1
CC(=O)c1cccc(NC(=O)c2ccc(N(Cc3ccccc3)S(C)(=O)=O)cc2)c1	-0.207
CCSc1ncnc2sc3c(c12)CCC3	-0.0891
O=C(NCCc1ccccc1F)/C(=C/c1cccnc1)NC(=O)c1ccccc1	0.0991
NNc1nc2ccc(F)cc2s1	-0.467
CN1CCC(C2(O)c3ccccc3CSc3sccc32)CC1 (stereo not given)	2.02
O=C(CSc1cccc2cccnc12)NCc1ccco1	-0.028
O=C(NNc1c2ccccc2nc2ccccc12)c1ccc(O)cc1O	0.0188
O=C1CC(c2ccc3c(c2)OCO3)c2cc3c(cc2N1)OCCO3 (stereo not given)	0.0815
CCCCN(CCCC)C(=S)N/N=C/c1c(C)[nH]n(-c2ccccc2)c1=O	10.4 (active)
COC(=O)c1cccc(NC(=S)Nc2cccc(Cl)c2Cl)c1	2.5
COc1ccc(-c2c3c([nH]c(=S)c2C#N)CCC3)cc1	2.17
O=C(NNC(=O)[C@@H]1CCCC[C@@H]1C(=O)O)c1cccs1	0.534
Cc1nnc(N2C(=O)C(O)=C(C(=O)c3ccco3)C2c2ccc(C(C)(C)C)cc2)s1 (stereo not given)	-0.554
CCCN(CCC)C1=N/C(=C\c2ccco2)C(=O)N1c1ccccc1	-0.536
CC(=O)c1ccccc1NC(=O)COC(=O)c1ccccc1NC(=O)c1ccccc1	0.161
CCOc1cccc(-c2cc(-c3n[nH]c(=S)n3CC)c3ccccc3n2)c1	2.09
CC1CC1C(=O)OCC(=O)Nc1ccc(N=Nc2ccccc2)cc1 (stereo not given)	0.616
CCOc1ccc(N=Cc2c(C)[nH]n(-c3nc4ccccc4[nH]3)c2=O)cc1	0.0911

Compound	z-score
CC1(c2ccccc2)CC(C)(C)N2C(=O)C3(C(C#N)=C(N)Oc4cc(O)ccc43)c3cccc1c32 (stereo not given)	-0.217
C=C(C)C1CC=C(CN2CCC(C(=O)OCC)CC2)CC1 (stereo not given)	0.503
O=C(CCSc1nc(-c2ccc3c(c2)OCO3)cc(C(F)(F)F)n1)NCc1ccco1	0.587
O=C(C1CCCN(Cc2ccccc2)C1)N1CCCCC1 (stereo not given)	0.122
COc1nc(-c2ccccc2)cc(C(F)(F)F)n1	0.0363
CCOc1ccc(NC(=O)CNC(=O)c2ccc(OC)c(OC)c2)cc1	-0.166
Cc1ccc(-c2nn(C)c(=O)c3ccccc23)cc1CNS(C)(=O)=O	-0.0971
O=C(Nc1cc(C(F)(F)F)ccc1N1CCOCC1)c1cn2ccccc2n1	-0.314
CCCN1C/C(=C/c2ccc3c(c2)OCO3)C(=O)/C(=C/c2ccc3c(c2)OCO3)C1	-0.565
O=C(CSc1nc2c(sc3ccccc32)c(=O)n1CCO)NCC1CCCO1 (stereo not given)	0.0816
CCOc1ccc(/C=C(\C#N)C(=O)Nc2cccnc2)cc1	-0.416
O=C(N1CCCCC1)N1CCN(C(=O)N(c2ccccc2)c2ccccc2)CC1	3.16 (active)
Cc1ccc(NC(=O)NC(=S)NC(=O)c2ccccc2)cc1	1.68
Cc1ccc(S(=O)(=O)N2CCN(c3ccc4nnc(-c5ccccc5)n4n3)CC2)cc1	-0.183
O=C(CSc1cc(Cl)ccc1Cl)NCC1CCCO1 (stereo not given)	-0.0958
Cc1ccc(NC(=O)N2CCc3ccccc32)cc1	1.99
CCCCN1CCc2[nH]c(=S)[nH]c(=O)c2C1	-0.178
CCCCn1c(SCC(=O)Nc2cc(C)on2)nnc1-c1ccco1	1.3
CCc1ccc(NC(=O)N(CCCOC(C)C)C2CCN(C(C)=O)CC2)cc1	0.807
O=C(COC(=O)C1CCN(S(=O)(=O)c2ccc3c(c2)OCCO3)CC1)Nc1cc(C(F)(F)F)ccc1Cl	-0.303
Cc1c(C(=O)N/N=C/C(C)C)[nH]c2c([N+](=O)[O-])cccc12	-0.722
CC(C)c1nc2ccccn2c1NC1CCCCC1	0.45

Compound	z-score
CC(C)OC(=O)CC12CN(C)CC(CC(=O)OC(C)C)(CN(C)C1)C2=O	0.458
CCNC(=S)N/N=C/c1cccc(C)c1	0.00977
Cc1c(Cl)cccc1NC(=S)NC1CCN(Cc2ccccc2)CC1	-0.67
CN1CCN(C(=O)c2ccc(-c3nn(C)c(=O)c4ccccc34)cc2)CC1	-0.877
COc1cc(C(C)=O)ccc1COc1ccc(C(=O)OCC(=O)NC(C)(C)C)cc1OC	-0.573
Cc1ccc(S(=O)(=O)c2ccc(C)cc2)cc1	-0.487
CCC(C)Nc1nc(CN2CCOCC2)nc2sc3c(c12)CCC3 (stereo not given)	-0.57
COc1ccc(Cn2c(-c3ccco3)nc3oc4cc(OC)ccc4c(=O)c3c2=O)cc1	2.22
CCOC(=O)C1C(=O)CC(C)(O)C(C(=O)OCC)C1c1ccc(N(CC)CC)cc1 (stereo not given)	-0.205
C/C(CC1CC2=C(CC1(C)C)C(C)(C)CCC2)=N\NC(N)=S (stereo not given)	0.599
O=C(c1ccc([N+](=O)[O-])cc1)N(Cc1ccc(Cl)cc1)N1C(=O)CCCC1=O	-0.682
COc1ccc(C(=O)CSc2ccc(-c3ccccc3)nn2)cc1	-0.139
CC(C)CCn1c(Oc2ccc(Cl)cc2)nc2c1c(=O)n(C)c(=O)n2C	-0.037
CN1CCN(Cc2cc(=O)oc3cc4c(cc23)CCC4)CC1	0.745
CCc1ccc2nc(N3C(=O)C(O)=C(C(=O)c4ccco4)C3c3cccs3)sc2c1 (stereo not given)	-1.1
CC(C)C(=O)Nc1nnc(CCc2nnc(NC(=O)C(C)C)s2)s1	0.549
CCOC(=O)CSc1nnc(NC(=O)c2cccc([N+](=O)[O-])c2C)s1	0.774
NC(=S)N/N=C/c1ccc(C(F)(F)F)cc1	0.721
O=C(CN1C(=O)NC2(CCc3ccccc32)C1=O)Nc1ccc(N2CCOCC2)cc1 (stereo not given)	-0.205
CCOc1c2ccc(C(=O)NCc3cc(C(F)(F)F)cc(C(F)(F)F)c3)cc2nn1C	0.112
COc1cc(OC)c(OC)cc1/C=N/NC(=O)c1ccc(=O)n(C)c1	-0.238
O=C(CN(Cc1cccs1)C(=O)CNS(=O)(=O)c1ccc(F)cc1)NCc1ccco1	-0.317

Compound	z-score
CCCCOC(=O)c1ccc(NC(=S)NC(=O)c2c(Cl)cnn2CC)cc1	8.06 (active)
C/C(N)=C(/C#N)C(=O)CN1CCCCC1	0.678
CCOC(=O)C1=C(CC)OC(N)=C(C#N)C1c1cccs1 (stereo not given)	-0.237
O=C(COC(=O)Cc1cccc2ccccc12)Nc1ccccc1-c1ccccc1	-0.174
CC(C)CCNC(=O)C(c1cccnc1)N(CCc1ccccc1)C(=O)Cn1nnc2ccccc21 (stereo not given)	0.555
COC(=O)c1cnn2c(C(F)(F)F)cc(-c3ccccc3)nc12	-0.00832
COC(=O)c1c(NC(=S)NC(=O)c2ccco2)sc2c1CCCC2	3.53 (active)
Cn1nc(C(=O)NCc2ccccn2)c2ccccc2c1=O	-0.406
Cc1ccc(C(=O)CSc2nnc(COc3ccc(C#N)cc3)n2-c2ccccc2)cc1	0.655
CC(C)(C)CC(=O)NC(=S)Nc1ccccc1C(F)(F)F	0.863
c1ccc2cc(CN3CCOCC3)ccc2c1	0.71
N=c1ncn(CC(O)CO)c2nc(N3CCOCC3)[nH]c12 (stereo not given)	-0.0516
CCCn1c(SC(C(=O)Nc2cccc(OC)c2)c2ccccc2)nc2ccccc2c1=O (stereo not given)	-0.276
COc1cccc(C(=O)NC(=S)Nc2ccc3c4c(cccc24)CC3)c1	2.83
Cc1nn(-c2ccccc2)c2[nH]c(=O)c(CNCc3ccc4c(c3)OCO4)cc12	-0.638
O=C(NC(=S)N1CCCCC1)c1cccs1	0.578
CC(C)C(=O)NC(C)C(c1cccs1)N1CCN(C)CC1 (stereo not given)	0.199
Cc1ccc2c(c1)N(CC(=O)NCc1ccco1)C(=O)CO2	-0.265
CN(C)CCCN1C(=O)c2oc3ccccc3c(=O)c2C1c1cccs1 (stereo not given)	2.78
CC(C)(C)NC(=O)c1nc2ccccc2s1	0.283
O=C(Cc1cccs1)N(Cc1ccco1)C1(C(=O)NC2CCCCC2)CCCCC1	1.89
O=C(NNC(=S)Nc1ccccc1)C1CC1	-0.336
